According to PubChem BioAssay AID488789 (Broad Institute, 2010):
Entries with a potency or affinity are not part of this list. Results filed as inconclusive are left out. Calls of active or inactive are those of the source.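 How the source made its calls: active means samples whose fitted half-maximal inhibition concentration is no more than ten times the top valid dose tested; inconclusive means flat response between -70 and -30, or invalid curve fit; inactive means flat within 30 of zero, potency above limit, or signal rising.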

Each molecule was assayed against Trypsin (Sus scrofa) (UniProt P00761) (assay: porcine trypsin inhibitors, dose response, selectivity assay for Rce1 protease inhibitor project, biochemical, quenched peptide fluorescence, cherry-pick (AID 488789)). Details: quenched peptide cleavage fluorescence; series mostly up to 10 µM; activity change, negative = inhibition: at the top concentration.
Chain of Trypsin (Sus scrofa) (P00761 whole entry, looked up): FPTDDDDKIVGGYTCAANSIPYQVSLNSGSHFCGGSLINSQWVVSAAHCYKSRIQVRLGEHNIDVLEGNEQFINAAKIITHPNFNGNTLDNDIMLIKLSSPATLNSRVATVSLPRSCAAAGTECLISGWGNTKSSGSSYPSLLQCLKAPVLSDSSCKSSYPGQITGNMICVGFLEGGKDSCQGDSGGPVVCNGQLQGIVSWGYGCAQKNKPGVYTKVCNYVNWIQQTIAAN

| Structure (SMILES) | activity change, negative = inhibition |
| --- | --- |
| COc1ccc(-n2c(SCc3ccc([N+](=O)[O-])cc3)nnc2-c2ccc(C)cc2)cc1 | 1.2% (inactive) |
| CC1=NN(c2ccccc2)C(=O)/C1=C\c1ccc(Br)s1 | 10.2% (inactive) |
| COc1ccc(OC)c(Cc2nnc(CCC(=O)N3CCN(C4CCCC4)CC3)o2)c1 | -6.54% (inactive) |
| CC1(C)CC2CC(C)(CN2S(=O)(=O)c2ccc(N)cc2)C1 (configuration not stated) | -1.27% (inactive) |
| O=C(CCNC(=O)N1CC(=O)Nc2ccccc21)NCCc1cccc(F)c1 | 6.18% (inactive) |
| CC(C)[C@H](NC(=O)OCc1ccccc1)C(=O)OCC(=O)Nc1c(F)cccc1F | -4.5% (inactive) |
| COc1ccccc1C1=NN(C2=NN=C(N)Cc3ncnn32)C(O)(C(F)(F)F)C1 (configuration not stated) | -8.08% (inactive) |
| OC(CNCCC1C=Nc2ccccc21)Cn1c2ccc(Cl)cc2c2cc(Cl)ccc21 (configuration not stated) | 1.09% (inactive) |
| CCn1cc(/C=C(\NC(=O)c2ccccc2F)C(=O)N2CCOCC2)c2ccccc21 | 9.46% (inactive) |
| COc1ccc(-c2cc(C(F)(F)F)nc(SCC(=O)N(C)Cc3cn(C)nc3C)n2)cc1OC | -7.78% (inactive) |
| O=S(=O)(c1ccc(-c2csc(Nc3ccc(F)cc3)n2)cc1)N1CCCC1 | -4.3% (inactive) |
| CCN(CC)CCN(C(=O)c1ccc2ccccc2c1)c1nc2ccc(F)cc2s1 | -0.0599% (inactive) |
| O=C(c1cnc(Cl)c(Cl)c1)N1CCC(Cc2ccccc2)CC1 | 5.08% (inactive) |
| O=C(Nc1ccc(N2CCOCC2)c(Cl)c1)c1cc2ccccc2o1 | 8.34% (inactive) |
| COC(=O)c1nc(N)sc1-c1ccc(Cl)c(Cl)c1 | -6.59% (inactive) |
| C/C=C(/C)C(=O)O[C@H]1[C@@H](O)c2c(ccc3ccc(=O)oc23)OC1(C)C | -4.87% (inactive) |
| COc1ccc(C2c3c(ncn(CCCO)c3=N)Oc3ccc4ccccc4c32)cc1 (configuration not stated) | 0.00832% (inactive) |
| Cc1ccccc1NS(=O)(=O)c1ccc(C(=O)NCC(c2ccccc2)N(C)C)cc1 (configuration not stated) | 8.17% (inactive) |
| Cc1ccc(S(=O)(=O)Nc2ccccc2C(=O)NCC2CCCO2)cc1 (configuration not stated) | -0.29% (inactive) |

| Structure (SMILES) | activity change, negative = inhibition |
| --- | --- |
| COc1ccc(Br)cc1C(=O)Nc1cc(C)cc(C)c1 | 13.5% (inactive) |
| COCCNc1nc(N)c([N+](=O)[O-])c(N2CCCCCC2)n1 | 13.4% (inactive) |
| CC1(c2ccc(OCC#N)cc2)C=C(c2ccc(OCC#N)cc2)n2nc(C(F)(F)F)nc2N1 (configuration not stated) | 5.89% (inactive) |
| Cc1nc(SC(C(=O)c2ccccc2)c2ccccc2)nc2ccccc12 (configuration not stated) | 3.6% (inactive) |
| Cc1cccc(NS(=O)(=O)c2ccc(C)c(C(=O)OCC(=O)Nc3cc(C)on3)c2)c1 | 1.4% (inactive) |
| COc1ccc(CCN(C)C(=O)c2ccc(S(=O)(=O)Nc3ccccc3C)cc2)cc1OC | 9.33% (inactive) |
| Nc1nc2n[nH]nc2c(=O)[nH]1 | 8.03% (inactive) |
| COc1cccc(NC(=O)Nc2cccn(Cc3ccc(C)cc3)c2=O)c1 | 5.65% (inactive) |
| Cc1cc(C)cc(N2CC(O)=C(c3nc4ccccc4c(=O)[nH]3)C2=N)c1 | -4.42% (inactive) |
| CC(=O)N[C@@H](C)c1nc2ccccc2n1CCCN1CCN(c2nc(-c3ccc(C)cc3)cs2)CC1 | 2.36% (inactive) |
| COc1cc(C(=O)OCC(=O)Nc2ccc(SC(F)F)cc2)cc(OC)c1OC | 1.57% (inactive) |
| COc1cc2c(cc1OC)C(C)=NC1(CCCCC1)C2 | -10.1% (inactive) |
| COc1ccccc1CC(=O)Nc1ccc2c(C)cc(=O)oc2c1 | -1.39% (inactive) |
| CCCCCCCCCC[N+](C)(C)CC/C=C1/c2ccccc2Sc2ccc(Cl)cc21 | -1.75% (inactive) |
| Oc1c(N=NC(=S)Nc2ccccc2F)c2ccccc2n1Cc1ccccc1Cl | -0.175% (inactive) |
| CC(=O)OC1CCC2(C)C(COc3ccc4ccc(=O)oc4c3)C(C)(O)CCC2C1(C)C (configuration not stated) | -6.54% (inactive) |
| COc1ccc(S(=O)(=O)N(CC(=O)N2CCCC2)Cc2ccccc2)cc1 | 2.3% (inactive) |
| CCOc1ccc(-c2nc(CCl)cs2)cc1OC | -9.87% (inactive) |
